# MBNL1 CUG block = qHTS Assay for Inhibitors of MBNL1-poly(CUG) RNA binding; Muscleblind-like protein 1 (Homo sapiens), Q9NR56; TR-FRET MBNL1-His/biotin-(CUG)12 binding, 665/545 ratio; Potency, µM (doses to about 57.5 µM), without a hit: top-dose activity change, negative = inhibition, most hits filed as inhibitors; 0.036% of 280,000 active; AID 2675, 2010; active = well fitted inhibition curve with a large enough effect in the signal ratio, with a control signal flat, not every such curve was filed as active; inconclusive = small, poorly fitted or top-dose-only effect, or effect the other way, or a change in a side signal; inactive = no such curve, though single readings can be large or run the other way; the % refers to the signal ratio; note: potency is the fitted concentration of half-maximal effect; % is set by controls: 0 for no effect and ±100 for the full control effect
#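 Ratiometric TR-FRET (665 over 545 nm, excitation 340 nm) tracks disruption of MBNL1-His/biotin-(CUG)12 complex after 60 min at room temperature, with compounds at 92 nM to 58 uM final.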
# CBFb RUNX1 block = qHTS Assay for Compounds Blocking the Interaction Between CBF-beta and RUNX1 for the Treatment of Acute Myeloid Leukemia; AlphaScreen CBFb-His/RUNX1-biotin binding, biochemical; Potency, µM (titrated, usually from 59.8 µM), for inactives: at the highest dose activity, negative = inhibition, actives largely listed as inhibitors; 230,000 tested, under 10 active; note: % of control where 0% means no effect
# Target sequence (Q01196 whole entry, looked up): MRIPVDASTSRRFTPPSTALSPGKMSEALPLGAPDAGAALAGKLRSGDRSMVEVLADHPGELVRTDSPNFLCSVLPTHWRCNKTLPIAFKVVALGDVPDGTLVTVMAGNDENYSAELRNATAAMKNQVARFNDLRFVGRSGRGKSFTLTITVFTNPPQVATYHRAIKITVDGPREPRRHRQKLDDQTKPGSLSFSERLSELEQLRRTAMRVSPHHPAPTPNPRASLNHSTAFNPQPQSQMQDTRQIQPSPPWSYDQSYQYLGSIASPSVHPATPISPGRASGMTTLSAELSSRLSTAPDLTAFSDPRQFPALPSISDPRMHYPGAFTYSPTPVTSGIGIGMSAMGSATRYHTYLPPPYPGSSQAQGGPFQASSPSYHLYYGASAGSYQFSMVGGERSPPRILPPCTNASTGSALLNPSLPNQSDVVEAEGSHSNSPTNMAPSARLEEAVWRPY
# Target sequence (Q13951 whole entry, looked up): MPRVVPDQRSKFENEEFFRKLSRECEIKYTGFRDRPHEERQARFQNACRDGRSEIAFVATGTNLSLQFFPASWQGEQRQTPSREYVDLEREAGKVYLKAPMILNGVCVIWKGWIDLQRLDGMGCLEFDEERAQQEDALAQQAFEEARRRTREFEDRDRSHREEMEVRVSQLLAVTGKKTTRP
#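 His-tagged CBF-beta and biotinylated RUNX1 (30 nM each) were premixed 20 min at room temperature, exposed to compound for 15 min, then given nickel-chelate and streptavidin AlphaScreen beads (50 ng each). After 90 min, AlphaScreen signal was read.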
# Menin MLL FP TR = qHTS Assay for Inhibitors Targeting the Menin-MLL Interaction in MLL Related Leukemias: Competition With Texas Red Labeled MLL-derived Mutant Peptide. 0.23% of 270,000 active. Potency, µM (titrated, usually from 61.6 µM), for the others: at the top dose FP activity change, negative = inhibition, actives largely listed as inhibitors. Menin + Texas Red MLL mutant peptide, fluorescence polarization. O00255; active = well fitted inhibition curve with a large enough effect in the polarisation, with a control signal flat, not every such curve was filed as active; inconclusive = small, poorly fitted or top-dose-only effect, or effect the other way, or a change in a side signal; inactive = no such curve, though single readings can be large or run the other way; the % refers to the polarisation; note: potency is the fitted concentration of half-maximal effect; % of control where 0% means no effect
# MLL CXXC-DNA inh = qHTS Fluorescence Polarization Assay for Inhibitors of MLL CXXC domain - DNA interaction; Histone-lysine N-methyltransferase 2A (Homo sapiens), Q03164; MLL-CXXC / FITC-HOXA9 DNA fluorescence polarization; Potency, µM (series often up to 115 µM), for the others: at the highest dose activity change, negative = inhibition, usual class: inhibitors; AID 2662, 2010; 0.037% of 290,000 active; active = well fitted inhibition curve with a large enough effect in the polarisation, with a control signal flat, not every such curve was filed as active; inconclusive = small, poorly fitted or top-dose-only effect, or effect the other way, or a change in a side signal; inactive = no such curve, though single readings can be large or run the other way; the % refers to the polarisation; note: potency is the fitted concentration of half-maximal effect
#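 Purified MLL-CXXC (added from a 7 uM solution) was preincubated 5 min at ambient with pinned compounds in 50 mM Tris-HCl pH 7.5, 50 mM NaCl, 1 mM DTT, 0.05% BSA. Fluorescein-labeled HOX-A9 DNA (50 nM solution) followed, 30 min, then polarization read.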
# Menin-MLL FL inh = qHTS Assay for Inhibitors Targeting the Menin-MLL Interaction in MLL Related Leukemias: Competition With Fluorescein Labeled MLL-derived Peptide | Fluorescence polarization, fluorescein-MLL peptide displacement from menin | FP activity change, % at 61.4 µM | 290,000 tested, under 10 active | AID 1766, 2009; active = well fitted curve in the direction sought with a large enough effect in the polarisation, not every such curve was filed as active; inconclusive = small, poorly fitted or top-dose-only effect, or effect the other way, or a change in a side signal; inactive = no such curve, though single readings can be large or run the other way; the % refers to the polarisation; note: % of control where 0% means no effect
# MBNL1 TRFRET = qHTS Assay for Inhibitors of MBNL1-poly(CUG) RNA binding: Initial hit validation from the primary screen; 50% of 140 active; Potency, µM (series often up to 57.6 µM), for inactives: top-dose activity change, negative = inhibition, most hits filed as inhibitors; TR-FRET MBNL1-His / biotin-(CUG)12 binding, 60 min; shares compounds with MBNL1 CUG block
# MBNL1 AlphaScrn = qHTS Assay for Inhibitors of MBNL1-poly(CUG) RNA binding: Initial hit validation in AlphaScreen assay for MBNL1-(CUG)12 binding | Potency, µM (doses to about 57.7 µM), inactives show top-dose activity, negative = inhibition, most hits filed as inhibitors | AlphaScreen MBNL1-His / biotin-(CUG)12 binding | AID 493205, 2011 | 30% of 140 active | shares compounds with MBNL1 CUG block
# Menin-MLL HTRF = qHTS Assay for Inhibitors of MBNL1-poly(CUG) RNA binding: Counterscreen HTRF assay; 20% of 120 active; Potency, µM (series often up to 57.6 µM), for inactives: at the top dose activity, negative = inhibition, hits mostly inhibitors; shares compounds with MBNL1 CUG block; His-Menin/biotin-MLL peptide TR-FRET counterscreen
# An asterisk follows results filed as active; ? = inconclusive; . = no result shown. Only a selection was taken, and hits are over-represented in it overall. Unless noted, calls come from the whole dose curve; as a rule, active = well fitted curve in the direction sought with a large enough effect; inconclusive = small, poorly fitted or top-dose-only effect, or another doubt; inactive = no such curve, though single readings can be large; an effect the other way counts as inactive or inconclusive.
SMILES,MBNL1 CUG block,CBFb RUNX1 block,Menin MLL FP TR,MLL CXXC-DNA inh,Menin-MLL FL inh,MBNL1 TRFRET,MBNL1 AlphaScrn,Menin-MLL HTRF
CN(C(=O)COC(=O)c1ccc(-c2ccc(O)cc2)cc1)C1CCS(=O)(=O)C1 (centres undefined),40µM*,13%,.,0%,-1,?,21µM*,-13%
O=C(Nc1ccc(F)c(Cl)c1)Nn1cnnc1,40µM*,.,.,11%,.,13µM*,-19%,?
COc1ccc(/C=N/Nc2nccnc2Cl)cc1,?,2%,0%,-2%,-1,?,-13%,18%
Cn1c(=O)c2c(ncn2CCO)n(C)c1=O,1%,-2%,-3%,-10%,-2,1%,0%,2%
Cc1c(Br)c([N+](=O)[O-])nn1C(C)C(=O)N1CCc2ccccc2C1 (centres undefined),5%,.,.,7%,.,.,.,.
COc1ccc(NC(=O)Nn2cnnc2)cc1OC,40µM*,.,7%,11%,-2,26µM*,-3%,?
COc1ccc(CNc2cc(C)ccn2)cc1,-12%,.,-20%,-1%,-20,.,.,.
CN1CCc2cc(NC(=O)Nc3cccnc3)ccc21,.,-9%,-20%,12%,1,?,-39%,.
c1csc(C(c2nnnn2C2CCCCC2)N2CCCC3(CCCCC3)C2)c1 (centres undefined),25µM*,9%,0%,1%,1,-19%,-21%,-4%
COc1ccc(N2CCN(C(=O)C(CCSC)N=C3NS(=O)(=O)c4ccccc43)CC2)cc1 (centres undefined),1%,-9%,6%,0%,2,.,.,.
COc1cccc(/C=N/Nc2nccnc2Cl)c1O,?,?,-18%,-4%,0,?,3.7µM*,26%
O=C(Nc1nnc(Cc2ccccc2F)s1)Nc1ccccc1F,-1%,.,-19%,-6%,2,.,.,.
CCn1c(SCC(=O)Nc2nc(C)c(C)s2)nnc1-c1ccco1,4%,10%,0%,3%,3,.,.,.
